Data on 20 molecules can be found in PubChem BioAssay AID639 (Emory University Molecular Libraries Screening Center, 2007).

Each structure is given as a SMILES string. The whole screen tested about 86,000 compounds, of which about 1,200 (1.4%) were called active. The list comes from a sample in which actives are over-represented; it also holds similar structures and randomly drawn compounds. A number with no mark means an inactive call. Rule as the data show it: active = activity above about 200%; inactive = the rest.

The target of this test is Estrogen receptor (Homo sapiens) (UniProt P03372). As to the kind of experiment: ERα coactivator recruitment potentiators – biochemical, TR-FRET, ERα LBD, low estradiol, primary screen (AID 639).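 Also: binding measured in presence of low estradiol as agonist stimulus; 0% = peptide alone without receptor and 100% = receptor with peptide.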 To be noted: TR-FRET ERalpha-LBD/SRC-Cy5 coactivator binding, 2 h; at 25.6 µM; stronger effect = higher value; 100 = basal binding, no effect. In general terms: In TR-FRET formats the signal depends on donor and acceptor labels being close together.
Chain of Estrogen receptor (Homo sapiens) (P03372 whole entry, looked up, the tested form may be a part): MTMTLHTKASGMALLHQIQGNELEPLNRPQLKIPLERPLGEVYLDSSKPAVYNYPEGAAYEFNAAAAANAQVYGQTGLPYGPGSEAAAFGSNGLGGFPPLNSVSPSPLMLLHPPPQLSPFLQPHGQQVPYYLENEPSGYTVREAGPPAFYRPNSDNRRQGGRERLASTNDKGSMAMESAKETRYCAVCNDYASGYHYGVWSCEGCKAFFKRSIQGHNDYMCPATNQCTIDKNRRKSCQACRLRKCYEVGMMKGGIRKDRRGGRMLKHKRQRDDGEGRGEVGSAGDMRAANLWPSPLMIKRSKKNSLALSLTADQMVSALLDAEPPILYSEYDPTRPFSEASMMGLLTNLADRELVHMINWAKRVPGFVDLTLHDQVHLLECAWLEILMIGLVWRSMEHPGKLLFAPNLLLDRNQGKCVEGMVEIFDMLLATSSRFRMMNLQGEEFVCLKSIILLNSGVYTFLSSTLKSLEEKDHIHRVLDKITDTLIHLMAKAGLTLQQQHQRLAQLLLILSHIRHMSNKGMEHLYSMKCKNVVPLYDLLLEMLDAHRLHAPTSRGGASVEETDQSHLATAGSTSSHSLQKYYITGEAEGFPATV
Regarding `CCN1C(=O)/C(=C\N2CCOCC2)SC1=S`, the coactivator binding (% of control) was 93%. Take `Cn1c(SCC(=O)N2CCCc3ccccc32)nc2ccccc2c1=O`: the coactivator binding (% of control) was 84.1%. As to `O=C(Nc1nc2cc3c(cc2s1)OCCO3)c1cccc(S(=O)(=O)N2CCOCC2)c1`, the coactivator binding (% of control) was 122%.

Consider `CC1Cc2ccccc2N1C(=O)c1cc2sccc2n1Cc1ccccc1` (stereo not given), for which the coactivator binding (% of control) was 200%. For `CCOc1cc2[nH]c(=S)n(Cc3ccc(C(=O)NCCOC)cc3)c(=O)c2cc1OCC` the value was 163%; for `COc1ccc(S(=O)(=O)N2CCOCC2)cc1C(=O)Nc1nc2ccccc2s1`, 206% [fluorescence artefact?] (active); for `CCCCCN1CC(O)=C(c2ccccc2)C1=N`, 30.5%. Take `COc1ccc(NC(=O)CSc2nnc(-c3cccs3)n2Cc2ccco2)cc1OC`: the coactivator binding (% of control) was 95.3%. Turning to `COc1ccc(C2(CNC(=O)C(c3ccccc3)c3ccccc3)CCOCC2)cc1OC`, the coactivator binding (% of control) was 103%.

Turning to `Cc1nc2c(-c3ccc(F)cc3)c(C)nn2c(C)c1CCC(=O)NCc1ccco1`, the coactivator binding (% of control) is 96.1%. For `CCOc1ccc(CC(=O)Nc2ccc(S(=O)(=O)Nc3cc(C)on3)cc2)cc1OCC` the value was 311% [fluorescence artefact?] (active); for `CC(Oc1ccc(Cl)cc1)C(=O)Nc1ncccn1` (stereo not given), 220% (active); for `CC1(C)C2CCC13CS(=O)(=O)NC3C2` (stereo not given), 96.5%.

Regarding `O=c1c2ccccc2nc2n1C1(CCCCC1)Cc1ccccc1-2`, the coactivator binding (% of control) was 109%.

With `O=C(NCc1ccco1)c1cccn2c(=O)c3cc(Br)ccc3nc12`, the coactivator binding (% of control) is 232% [fluorescence artefact?] (active).

As for `O=C(Nc1nc2ccc(S(=O)(=O)N3CCCC3)cc2s1)C1CCCO1` (stereo not given), the coactivator binding (% of control) is 103%. For the molecule `CC(C)OCCCNC(=O)C1CC(=O)N(C2CCCCCCC2)C1` (stereo not given), the coactivator binding (% of control) is 80.7%.

With `CCOC(=O)c1cc2cc(-c3c(C(=O)OCC)oc4cc(O)cc(O)c4c3=O)ccc2o1`, the coactivator binding (% of control) is 72.5%.

`Cc1cc(C)c2nc(N3CCCC3)c(C#N)cc2c1`: the coactivator binding (% of control) is 101%. In the case of `COc1ccc(-c2nn3c(-c4ccccc4)nnc3s2)cc1OC` it was 123%.
